# Data published in the supplement of paper PMC6555819.
# Key:
# Assay in all cases: PBM binding z-score (relative to random genomic background probes); higher = stronger binding; sequences stand for … in GC…GCGATTGACAGCGTAGAATGAAGG
# [1] = test system: FXR:RXRa (NR concentration 270 nM, RXRa partner concentration 90 nM)
# In short: (§1)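 Binding buffer was PBS pH 7.4 with 2% milk, 0.02% Triton X-100, 1 mM DTT, 0.2 mg/mL BSA and 0.4 mg/ml salmon testes DNA. In it, ligand-free nuclear receptor dimers were incubated 1 h on custom Agilent 4×180K protein-binding microarrays carrying double-stranded probes. Antibodies against each partner (one per run) detected binding, and z-scores were calculated against random background probes after regression normalization of scanned fluorescence.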
# [2] = test system: LXRa:RXRa (NR concentration 270 nM, RXRa partner concentration 90 nM)
# In short: as §1
# [3] = test system: LXRa homodimer (NR concentration 270 nM)
# In short: as §1
# [4] = test system: LXRb:RXRa (NR concentration 270 nM, RXRa partner concentration 90 nM)
# In short: as §1
# [5] = test system: LXRb homodimer (NR concentration 270 nM)
# In short: as §1
# [6] = test system: PPARa:RXRa (NR concentration 270 nM, RXRa partner concentration 90 nM)
# In short: as §1
# [7] = test system: PPARg:RXRa (NR concentration 180 nM, RXRa partner concentration 90 nM)
# In short: as §1
# [8] = test system: PPARg:RXRa 270nM:90nM, anti-RXR (NR concentration 270 nM, RXRa partner concentration 90 nM)
# In short: as §1
# [9] = test system: PPARg:RXRa 30nM:10nM, anti-RXR (NR concentration 30 nM, RXRa partner concentration 10 nM)
# In short: as §1
# [10] = test system: PPARg:RXRa 90nM:30nM, anti-RXR (NR concentration 90 nM, RXRa partner concentration 30 nM)
# In short: as §1
# [11] = test system: PPARg:RXRa DBDmut IVT, anti-RXR (DBD mutation: RXRa K156A/R161A, NR concentration 270 nM, RXRa partner concentration 90 nM)
# In short: as §1
# [12] = test system: PPARg:RXRa IVT, anti-PPARg (NR concentration 270 nM, RXRa partner concentration 90 nM)
# In short: as §1
# [13] = test system: PPARg DBDmut:RXRa IVT, anti-PPARg (DBD mutation: PPARg1 K132A/R137A, NR concentration 270 nM, RXRa partner concentration 90 nM)
# In short: as §1
# [14] = test system: PPARg DBDmut IVT, anti-PPARg (DBD mutation: PPARg1 K132A/R137A, NR concentration 270 nM)
# In short: as §1
# [15] = test system: PPARg homodimer (NR concentration 180 nM)
# In short: as §1
# [16] = test system: PXR:RXRa (NR concentration 270 nM, RXRa partner concentration 90 nM)
# In short: as §1
# [17] = test system: PXR homodimer (NR concentration 270 nM)
# In short: as §1
# [18] = test system: RARa:RXR (NR concentration 270 nM, RXRa partner concentration 90 nM)
# In short: as §1
# [19] = test system: RARa homodimer (NR concentration 270 nM)
# In short: as §1
# [20] = test system: RARb:RXRa (NR concentration 270 nM, RXRa partner concentration 90 nM)
# In short: as §1
Sequence,PBM binding z-score [1],PBM binding z-score [2],PBM binding z-score [3],PBM binding z-score [4],PBM binding z-score [5],PBM binding z-score [6],PBM binding z-score [7],PBM binding z-score [8],PBM binding z-score [9],PBM binding z-score [10],PBM binding z-score [11],PBM binding z-score [12],PBM binding z-score [13],PBM binding z-score [14],PBM binding z-score [15],PBM binding z-score [16],PBM binding z-score [17],PBM binding z-score [18],PBM binding z-score [19],PBM binding z-score [20]
ACTTACAGGTCAACGAGGTTATAGCACGCGTATA,6.79,5.97,3.32,4.66,1.8,5.76,5.5,5.63,2.14,4.37,4.4,4.7,1.92,1.44,2.53,5.25,5.38,4.94,1.81,4.52
GCGACTGGGGCAAGGCAGGTTACCATAAGGTTGG,-0.183,0.247,-0.418,-0.0825,-0.867,0.979,0.978,0.49,-0.677,0.000745,3.58,3.12,0.704,-0.934,0.688,0.207,-0.567,0.854,-0.915,0.95
TAGCCTAGGTCATTGGGACAGTATAGTACGCATC,4.69,3.35,0.922,2.45,0.648,3.84,3.81,3.69,1.27,2.57,3.11,3.8,1.3,0.736,2.9,1.78,-0.233,2.5,0.512,3.75
CCTACTGGGCCTTCAGGTCATTGATATCAACGTT,1.24,0.751,0.919,1.3,-0.3,1.93,0.682,1.85,0.024,1.09,2.17,2.64,0.207,0.0216,1.5,1.47,0.552,1.5,-0.361,1.7
ATCGAAAGGTCGAGGTGAGTAAAGAGAAAGGGAA,4.14,3.26,0.0324,2.59,0.664,4.57,3.27,3.83,1.09,2.5,0.198,1.99,1.11,0.693,1.75,2,0.184,2.88,0.627,3.95
GCGACTGGGGCAGAGCAGGTTACCATAAGGTTGG,0.158,-0.389,-0.79,-0.197,-1.19,0.462,0.564,0.0587,-1.01,-0.178,3.52,2.22,-0.693,-0.694,-0.578,-0.201,-0.162,-0.103,-0.568,0.569
TCTTGGAGATCAAAGGTTAAGAAAGCCGAAGCCT,2.17,2.17,-0.196,2.2,-0.93,4.34,5.56,6.62,5.5,7,1.05,2.18,-0.186,-0.682,0.267,2.44,-0.521,3.89,-0.387,1.9
CAGCCTAGGTCAGGGCCAGTATAGGAGGAACGTT,1.63,0.984,0.0185,0.506,-0.929,2.13,0.978,1.03,0.126,0.524,0.848,1.84,-0.882,-1.52,1.03,0.272,-0.731,1.2,-0.0375,3.6
TGCCAAAGTTCAAAGGTAACGTAAGTATCCACAC,7.28,6.4,4.65,4.85,1.81,5.9,7.61,7.16,4.42,6.78,-0.203,3.58,0.542,1.37,4.73,6.14,4.67,7.24,1.95,5.19
CCTAATGGGCCATCAGGTCATTGATATCAACGTT,1.58,1.34,1.1,1.48,0.197,2.33,1.5,2.54,0.609,1.98,3.13,3.41,-0.226,0.112,1.81,1.84,0.78,2.18,0.44,2.15
TAGCCTACGTCATTGGGCCAGTATAGTACGCATC,-0.593,-0.86,-0.485,-0.66,-0.257,-0.37,0.495,-0.589,-0.293,-0.205,-0.24,0.164,-0.121,-0.0205,-0.852,-0.757,-0.796,-0.734,-0.851,-0.413
ATCTCTAGGAAAAAGTTCAGTGAATCCCGAGGAT,0.0166,0.275,0.466,0.0384,0.735,0.653,1.18,3.25,1.41,2.47,-0.718,-0.0888,0.814,0.266,0.423,0.837,0.888,0.235,1,1.78
TCATAAAGGTAATACAGGTGAAAGTCGGCATCTA,1.53,2.4,0.378,1.49,0.311,2.48,1.23,3,4.29,3.61,3.29,2.39,0.311,0.578,1.44,1.05,0.48,1.52,0.815,1.43
TCTTGTAGATCAGCAGGTTAACAAAGCTGGCCAA,0.321,0.368,-0.313,0.507,-0.6,1.21,0.102,1.77,2.61,2.21,1.62,0.747,-0.763,-0.365,0.0617,0.171,-0.584,0.489,-0.289,0.359
ATCTCTAGGTAACCAAGTTCAGTTAATGCCGAAC,0.988,1.26,1.38,1.11,0.875,1.31,0.806,1.1,0.448,0.659,3.71,3.16,2.02,1.26,1.12,2.19,2.39,1.24,1.3,1.18
CCTGCTAGGTCAATGATCAGCTAAAGCAGCTCGC,2.71,1.96,-0.345,1.3,-0.139,2.62,1.98,2.46,0.000172,1.24,4.45,3.19,-0.369,-0.701,1.17,0.559,-0.751,1.13,-0.385,3.62
TGAATGAGGTTGTAAGATCAGGGAACGTTGCAAA,-0.0998,-0.208,-0.429,-0.35,0.0245,0.282,-0.0383,0.349,0.261,0.21,-0.831,-0.0172,0.744,-0.354,-0.324,-0.125,-0.318,0.203,-0.183,0.0234
TCTAGCCGGCCAGAGGGTCACTCAAGAGGTACGG,1.12,0.885,-0.666,1.07,-1.11,2.03,0.575,1.57,1.39,1.44,0.224,-0.0177,-0.893,-1.23,0.24,1.48,-0.354,2.24,-0.43,2.08
CCAGACAGGTGAAAGGTTACTCAGTCTGGTACGC,2.37,2.59,0.167,2.26,-0.0595,4.67,7.6,7.17,5.84,7.77,1.76,3.47,-0.162,0.368,1.65,2.74,0.256,4.24,0.58,2.22
TAGCCTAGTTCAGATCGGGCCAGTATACGCTATA,-0.29,-0.351,-0.598,-0.308,-0.592,-0.113,-0.019,-0.325,-0.538,-0.475,0.415,0.54,-0.537,-0.978,-0.824,0.226,-0.407,0.532,-1.17,0.472
CGAACTAGGTCATTGACAGGACAGTAAATAGTAA,4.05,2.93,0.467,2.31,-0.338,4.66,7.77,6.44,3.43,5.8,8.11,7.89,2.15,1.51,1.72,1.89,0.641,2.43,-0.0635,3.81
GCTATTAGTTGAAATGGCAACCGAATGATTCTCG,-0.365,-0.424,-0.152,-0.394,-0.166,-0.14,0.344,0.398,0.213,0.114,0.598,-0.104,0.641,0.526,0.501,-0.119,0.359,-0.166,0.404,-0.346
GCGACTGGGGCATCATCAGGTTACCATAACTTAA,0.261,0.0527,0.169,1.57,-0.509,1.46,1.1,0.894,-0.0999,0.381,4.15,3.3,-0.137,-0.42,0.121,0.266,-0.0234,1.05,-0.63,0.767
ACAGACAGGTGATGAAGGTTACTCAGGCTATCAT,0.29,0.278,0.0459,0.276,-0.288,0.714,0.777,0.381,0.107,0.0691,0.431,0.604,0.785,-0.154,0.281,0.38,0.162,0.715,0.502,0.957
TAGCCTATGTCATTGGGCCAGTATAGTACGCATC,-0.278,-0.41,-0.519,-0.0433,-0.648,0.0352,0.577,0.178,0.0263,0.065,0.158,0.381,0.11,0.249,-0.0273,-0.188,-0.118,-0.0244,-0.0402,0.0995
CCTTACGGGTCACTGACAGGTTATAACATTTGGA,5.58,4.49,0.519,3.76,0.0468,5.18,4.66,4.61,1.74,3.38,3.56,3.86,0.537,0.266,2.85,3.67,0.294,4.67,1.52,3.9
CTCGAAACGTCGTGCTCAGGTGAGTATACCAAAC,-0.453,-0.656,-0.383,-0.688,-0.52,-0.553,-0.362,-0.781,-0.655,-0.34,-0.582,-0.171,-0.256,0.311,-0.393,-0.468,-0.608,-0.466,-0.557,-0.265
ACTCTTAGTTGACTTAGGGCAACCGATACGACGC,0.556,0.443,0.285,0.398,0.941,0.448,0.905,0.0993,0.38,0.299,0.723,0.491,1.1,1.39,0.782,0.578,0.291,0.777,0.704,1.04
GCTCGTAGATCAAGGTTAAGAAAGACTAAGCTAA,-0.496,0.698,-0.704,0.341,-1.05,1.03,-0.16,0.485,-0.162,0.0383,-0.49,-0.249,-1.42,-0.839,-1.01,0.125,-0.272,0.412,-0.428,0.601
